Assay results reported in the supplement of paper PMC8728848.
Many of the other results were omitted from the sample, so the strongest signals are more common in it than they were.

What was measured:
Experiment in all cases: glycan array binding signal (z-score within array); higher = stronger binding
Conditions in all cases: glycan notation: IUPAC condensed, linker removed
[1] = biological target: GlcNAc(b1-2)[GlcNAc(b1-4)]Man(a1-3)[GlcNAc(b1-2)Man(a1-6)]Man(b1-4)GlcNAc(b1-4)GlcNAc
Method in brief: (§1)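 Negative Z-scores can be read as non-binding. The Z-score is calculated within each array and then averaged across arrays of one protein sequence at different concentrations or buffers and across linkers. Arrays, 3228 in all, were curated from the Consortium for Functional Glycomics database and kept only where the protein sequence was available.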

[2] = biological target: GlcNAc(b1-2)[GlcNAc(b1-4)]Man(a1-3)[GlcNAc(b1-4)][GlcNAc(b1-2)[GlcNAc(b1-6)]Man(a1-6)]Man(b1-4)GlcNAc(b1-4)[Fuc(a1-6)]GlcNAc
Method in brief: as §1

GlcNAc(b1-3)Gal = biological target: GlcNAc(b1-3)Gal
Method in brief: as §1

[3] = biological target: GlcNAc(b1-3)Gal(b1-4)GlcNAc(b1-2)[GlcNAc(b1-3)Gal(b1-4)GlcNAc(b1-6)]Man(a1-6)[GlcNAc(b1-3)Gal(b1-4)GlcNAc(b1-2)Man(a1-3)]Man(b1-4)GlcNAc(b1-4)GlcNAc
Method in brief: as §1

[4] = biological target: GlcNAc(b1-3)Gal(b1-4)GlcNAc(b1-3)Gal(b1-4)GlcNAc(b1-2)Man(a1-3)[GlcNAc(b1-3)Gal(b1-4)GlcNAc(b1-3)Gal(b1-4)GlcNAc(b1-2)Man(a1-6)]Man(b1-4)GlcNAc(b1-4)GlcNAc
Method in brief: as §1

[5] = biological target: GlcNAc(b1-4)Gal(b1-4)GlcNAc
Method in brief: as §1

[6] = biological target: GlcNAc(b1-4)GlcNAc(b1-4)GlcNAc
Method in brief: as §1

[7] = biological target: GlcNAc(b1-6)Gal(b1-4)GlcNAc
Method in brief: as §1

Man(a1-2)Man(a1-3)Man = biological target: Man(a1-2)Man(a1-3)Man
Method in brief: as §1

[8] = biological target: Man(a1-2)Man(a1-6)[Man(a1-3)]Man(a1-6)[Man(a1-2)Man(a1-2)Man(a1-3)]Man
Method in brief: as §1

[9] = biological target: Man(a1-3)[Man(a1-6)]Man(a1-6)[Man(a1-3)]Man
Method in brief: as §1

MurNAc(b1-4)GlcNAc = biological target: MurNAc(b1-4)GlcNAc
Method in brief: as §1

[10] = biological target: Neu5Ac(a2-3)Gal(b1-4)GlcNAc(b1-2)[Neu5Ac(a2-3)Gal(b1-4)GlcNAc(b1-4)]Man(a1-3)[GlcNAc(b1-4)][Neu5Ac(a2-3)Gal(b1-4)GlcNAc(b1-4)Man(a1-6)]Man(b1-4)GlcNAc(b1-4)GlcNAc
Method in brief: as §1

[11] = biological target: Neu5Ac(a2-3)Gal(b1-4)GlcNAc(b1-2)[Neu5Ac(a2-3)Gal(b1-4)GlcNAc(b1-6)]Man(a1-6)[Neu5Ac(a2-3)Gal(b1-4)GlcNAc(b1-2)Man(a1-3)]Man(b1-4)GlcNAc(b1-4)GlcNAc
Method in brief: as §1

[12] = biological target: Neu5Ac(a2-3)Gal(b1-4)GlcNAc(b1-3)Gal(b1-4)GlcNAc(b1-3)Gal(b1-4)GlcNAc(b1-2)Man(a1-3)[Neu5Ac(a2-3)Gal(b1-4)GlcNAc(b1-3)Gal(b1-4)GlcNAc(b1-3)Gal(b1-4)GlcNAc(b1-2)Man(a1-6)]GalNAc
Method in brief: as §1

[13] = biological target: Neu5Ac(a2-3)Gal(b1-4)GlcNAc(b1-3)[Neu5Ac(a2-3)Gal(b1-4)GlcNAc(b1-6)]GalNAc
Method in brief: as §1

[14] = biological target: Neu5Ac(a2-3)Gal(b1-4)[Fuc(a1-3)]GlcNAc(b1-3)Gal(b1-4)[Fuc(a1-3)]GlcNAc(b1-3)Gal(b1-4)[Fuc(a1-3)]GlcNAc
Method in brief: as §1

[15] = biological target: Neu5Ac(a2-3)Gal(b1-4)[Fuc(a1-3)]GlcNAc(b1-3)GalNAc
Method in brief: as §1

[16] = biological target: Neu5Ac(a2-3)[GalNAc(b1-4)]Gal(b1-4)GlcNAc
Method in brief: as §1

[17] = biological target: Neu5Ac(a2-6)Gal(b1-4)GlcNAc(b1-2)Man(a1-6)[GlcNAc(b1-2)Man(a1-3)]Man(b1-4)GlcNAc(b1-4)GlcNAc
Method in brief: as §1

[18] = biological target: Neu5Ac(a2-6)Gal(b1-4)GlcNAc(b1-3)Gal(b1-4)GlcNAc(b1-3)Gal(b1-4)GlcNAc(b1-2)Man(a1-3)[Neu5Ac(a2-6)Gal(b1-4)GlcNAc(b1-3)Gal(b1-4)GlcNAc(b1-3)Gal(b1-4)GlcNAc(b1-2)Man(a1-6)]GalNAc
Method in brief: as §1

[19] = biological target: Neu5Ac(a2-6)Gal(b1-4)GlcNAc(b1-3)Gal(b1-4)[Fuc(a1-3)]GlcNAc(b1-3)Gal(b1-4)[Fuc(a1-3)]GlcNAc
Method in brief: as §1

[20] = biological target: Neu5Ac(a2-8)Neu5Ac(a2-3)Gal(b1-4)Glc
Method in brief: as §1

[21] = biological target: Neu5Gc(a2-3)Gal(b1-3)[Fuc(a1-4)]GlcNAc
Method in brief: as §1

[22] = biological target: Neu5Gc(b2-6)Gal(b1-4)GlcNAc
Method in brief: as §1

B1: SP15308C-bot-338-23-338 (Bacteroides ovatus) (protein)
chain: DEWTDEQFKQLISFKTQPGGWGVTDVHVRYANSAKYTYNLPVLVSGSTDNTDDRLVSFSLRDDTLDILNFEKFGNRPELYFRELPQKYYSFPKELTIPAGQSHALLPIEFSLDGLDDSQKWALPLKVCEDANGTYAVNPRKYYRTAVLRPILFNEFSGRFSGSSLLGTMAGESDIKFSSTEIKLNVVTDSIVFFYAGQRTEDYEDRINYKVFLQFTGDKVDSKKDLYKMKIWAENEKLKFNSYSTPTYKVSSEMDATKTYLKHTYIVISDIDFDFVDYTSVPNYEIEYNMKGGLSVSRDLDTRKPDEDQGSDSKWW
[1]
  glycan array binding signal (z-score): -0.931
[2]
  glycan array binding signal (z-score): -0.818
GlcNAc(b1-3)Gal
  glycan array binding signal (z-score): -0.756
[3]
  glycan array binding signal (z-score): 0.124
[4]
  glycan array binding signal (z-score): 2.87
[5]
  glycan array binding signal (z-score): -0.205
[6]
  glycan array binding signal (z-score): -0.098
[7]
  glycan array binding signal (z-score): -0.182
Man(a1-2)Man(a1-3)Man
  glycan array binding signal (z-score): 0.722
[8]
  glycan array binding signal (z-score): -0.109
[9]
  glycan array binding signal (z-score): 0.294
MurNAc(b1-4)GlcNAc
  glycan array binding signal (z-score): -0.64
[10]
  glycan array binding signal (z-score): -0.025
[11]
  glycan array binding signal (z-score): 0.382
[12]
  glycan array binding signal (z-score): 0.621
[13]
  glycan array binding signal (z-score): -0.252
[14]
  glycan array binding signal (z-score): -0.739
[15]
  glycan array binding signal (z-score): 3.23
[16]
  glycan array binding signal (z-score): -0.753
[17]
  glycan array binding signal (z-score): -0.62
[18]
  glycan array binding signal (z-score): 2.46
[19]
  glycan array binding signal (z-score): -0.639
[20]
  glycan array binding signal (z-score): -0.032
[21]
  glycan array binding signal (z-score): 0.492
[22]
  glycan array binding signal (z-score): 0.812
